Source: PubChem BioAssay (Tox21)
Inconclusive results are not listed. Values without a mark were called inactive. Calls follow the shape of the dose curve; as a rule, active = well fitted activation curve with a large enough effect in the signal ratio in the repeat runs (not every such curve was filed as active); inconclusive = weak or mixed curves; inactive = flat fitted curve, though single readings scatter; the % refers to the signal ratio.

Assay: qHTS assay to identify small molecule agonists of the TGF-beta/Smad signaling pathway (AID 1346859)
Details: SBE-bla HEK293T, TGF-beta/Smad beta-lactamase reporter, 5 h; series mostly up to 76.8 µM; activation: at the top concentration
From the text: U.S. Tox21 Program National Center for Advancing Translational Sciences [NCATS] NIH Chemical Genomics Center [NCGC] U.S. Environmental Protection Agency [EPA] National Institutes of Environmental Health Sciences [NIEHS] National Toxicology Program [NTP] U.S. Food and Drug Administration [FDA] Tox21 Assay Overview: Transforming growth factor beta (TGF-beta) superfamily consists of a large number of structurally related dimeric proteins that act as hormones or local mediators in regulating a wide range of biological functions. This superfamily includes TGF-betas themselves, the bone morphogenetic proteins (BMPs) and the activins. These ligands induce oligomerization of serine/threonine receptor kinases and phosphorylate the cytoplasmic signaling molecules of Smad protein family. CellSensor SBE-bla HEK 293T cell line (Life Technologies, Carlsbad, CA), responsive to TGF-beta was used to screen Tox21 10K compound library for identification of agonists/antagonists of the Smad signaling pathway. This cell line contains a beta-lactamase reporter gene under control of the Smad binding element (SBE) stably integrated into HEK 293T cells.
Tox21 Assay Protocol Summary: SBE-bla HEK 293T cells were dispensed at 4,000/well in 6 uL of assay medium into black wall/clear-bottom 1536-well plates using a Multidrop Combi (ThermoFisher Scientific, Waltham, MA) dispenser. After the assay plates were incubated at 37 C and 5% CO2 for an overnight, 23 nL of compounds dissolved in DMSO, positive controls or DMSO only was transferred to the assay plate by a Pintool station (Kalypsys, San Diego, CA). The assay plates were incubated at 37 C and 5% CO2 for 5 hr. One uL of LiveBLAzer B/G FRET substrate (Life Technologies) was added using a Flying Reagent Dispenser (Aurora Discovery, San Diego, CA) and the plates were incubated at room temperature for 2 hr. Fluorescence intensity (405 nm excitation, 460 nm and 530 nm emissions) was measured using an Envision plate reader (PerkinElmer, Shelton, CT).
% is scaled to controls: 0 for no effect and ±100 for the full control effect.

Row | Compound | activation
1 | O=[N+]([O-])c1nccn1CO[C@@H](CO)[C@H](O)CO | -0.312% [at 35.3 µM]
2 | NC1=NCC2c3ccccc3Cc3ccccc3N12 (stereo not given) | 4.38% [at 35.3 µM]
3 | CCCCCCCCCCCCCCCCOP(=O)([O-])OCC[N+](C)(C)C | 2.46% [at 35.3 µM]
4 | C1CSCCS1 | 1.36%
5 | CC(C)C1=CC2=CC[C@@H]3[C@](C)(CCC[C@@]3(C)C(=O)O)[C@H]2CC1 | -4.05%
6 | CCC(=O)Nc1ccc(O)cc1 | -0.191% [at 35.3 µM]
7 | CC(C)NCC(O)COc1ccc(CCOCC2CC2)cc1 (stereo not given) | 0.0077% [at 35.3 µM]
8 | CCCN(CCC)C(=O)C(CCC(=O)O)NC(=O)c1ccccc1 (stereo not given) | -1.09% [at 35.3 µM]
9 | CCCC1CCC(=O)O1 (stereo not given) | 0.161%
10 | OCC(CBr)(CBr)CBr | -1.09%
11 | COC(=O)c1ccc(OC)cc1 | 3.5%
12 | O=C1CCC(C2CCCCC2)CC1 | -0.743%
13 | O=C(O)c1cccc(Cl)c1Cl | 2.48%
14 | C[C@@H]1CN(c2c(F)c(F)c3c(=O)c(C(=O)O)cn(C4CC4)c3c2F)C[C@H](C)N1 | -1.32% [at 15.8 µM]
15 | Cc1cc2nc(N)sc2cc1C | -4.41%
16 | O=C1N(c2ccccc2)c2ccccc2C1(Cc1ccncc1)Cc1ccncc1 | 0.413% [at 35.3 µM]
17 | O=C1CCCCC1C1CCCCC1 (stereo not given) | -0.359%
18 | CCOC(=O)C(Br)c1ccccc1 (stereo not given) | -0.511%
19 | CCNCCO | 3.31%
20 | Cc1c[nH]c(=S)[nH]c1=O | -0.846%

Row | Compound | activation
21 | CCN(CC)CCNC(=O)COc1ccc(Cl)cc1 | -0.28% [at 35.3 µM]
22 | Cc1cc(NS(=O)(=O)c2ccc(N)cc2)nc(C)n1 | 0.123% [at 35.3 µM]
23 | C=CC(C)(O)CC/C=C(\C)CCC=C(C)C (stereo not given) | -0.011%
24 | C=CCCCCCCCCO | -0.545%
25 | NC(Cc1ccc(F)cc1)C(=O)O (stereo not given) | -0.692% [at 6.97 µM]
26 | CCOC(=O)NCCC[Si](OCC)(OCC)OCC | 0.762%
27 | CCc1nnc(NS(=O)(=O)c2ccc(N)cc2)s1 | -0.155% [at 35.3 µM]
28 | CCCCC1CCC(=O)O1 (stereo not given) | 0.633%
29 | COc1cc(C)ccc1C(C)C | -0.157%
30 | O=C1CCCCCCCCCCC(=O)OCCO1 | -3.4%
31 | Cc1cc(S(=O)(=O)O)c(N)cc1Cl | 3.09%
32 | CCCNC(C)C(=O)Nc1c(C)csc1C(=O)OC (stereo not given) | 1.72% [at 35.3 µM]
33 | O=CCCc1ccccc1 | 0%
34 | CCN(O)CC | 0.0219%
35 | C[C@@H](N)C(=O)O | 0.552% [at 35.3 µM]
36 | Cc1c(N)cccc1N | 0.236%
37 | CC1(O)CSC(C)(O)CS1 (stereo not given) | 2.61%
38 | CN(C)Cc1ccccc1 | 0.394%
39 | Cc1ccc([N+](=O)[O-])c(N)c1 | -5.95%
40 | CCOc1ccccc1N | 0.483%
